Screen size: about 52,000 compounds; about 4,300 (8.3%) were called active. The sample as a whole holds a higher share of actives than the screen did. Unmarked numbers belong to inactive results. Rule as the data show it: active = survival mostly below about 52% (no sharp cut-off); inactive = mostly above about 56%.
system: DeltatarO mutant; test: S. aureus survival, RN4220 and DeltatarO strains – OD600, teichoic acid synthesis inhibitors, primary screen (AID 463173); conditions: S. aureus RN4220 wild type/DeltatarO growth, OD600, 18 h, stronger effect = lower value, screened at 18.75 µg/mL (by protocol)

Row | SMILES | survival
1 | CC(C(=O)NCCSCc1cccc(Cl)c1)N(c1ccccc1)S(C)(=O)=O (centres undefined) | 61%
2 | Cc1cccc(C(=O)Nc2c3c(nn2-c2ccc(Cl)cc2)CS(=O)(=O)C3)c1 | 74%
3 | CCOc1ccccc1NC(=O)c1cc2c(=O)[nH]c3ccccc3c2s1 | 60%
4 | Cc1ccc(NC(=O)Cn2ncn3c(cc4ccccc43)c2=O)cc1F | 84%
5 | CCS(=O)(=O)c1ncc(Cl)c(C(=O)Nc2ccccc2)n1 | 52%
6 | Cc1ccc2c(=O)cc(C(=O)Nc3ccc(S(=O)(=O)N(C)c4ccccc4)cc3)oc2c1C | 50% (active)
7 | COc1ccc(NC(=O)CSc2nc(-c3ccc(OC)cc3)[nH]c2-c2ccc(OC)cc2)cc1 | 71%
8 | CCCCCc1c(O)c2ccccc2[nH]c1=O | 103%
9 | CC(C)(C)c1ccc(-c2nc3cc(NC(=O)c4cccc(Br)c4)ccc3o2)cc1 | 73%
10 | CCc1ccc(NC(=O)C2CCCN(S(=O)(=O)c3c(C)noc3/C=C/N(C)C)C2)cc1 (centres undefined) | 42% (active)
11 | Cc1ccc(-n2nc(CO)c(C(=O)NCCO)n2)cc1 | 82%
12 | COc1ccccc1-c1nc2c3c(-c4ccccc4)c(-c4ccccc4)oc3ncn2n1 | 70%
13 | O=C(c1ccc(F)cc1)C1CCN(S(=O)(=O)c2ccc(F)cc2)CC1 | 95%
14 | COc1cc(C(=O)N2CCc3ccccc32)cc(OC)c1OC | 104%
15 | COC(=O)c1cc(NC(=O)CCc2c(C)nc3c4c(C)cc(C)nc4nn3c2C)cc(C(=O)OC)c1 | 56% (active)
16 | COCCNC(=O)c1ccc2nc(CCc3ccccc3)oc2c1 | 112%
17 | CC(=O)Nc1c(C(=O)O)oc2ccc(Cl)cc12 | 58% (active)
18 | CSc1ccc(CNC(=O)CCn2ccc3cc(S(=O)(=O)N4CCCC4)ccc32)cc1 | 100%
19 | Nc1nonc1-c1nc2ccccc2n1CC(=O)Nc1cccc(Cl)c1Cl | 66%
20 | COc1cccc(OC)c1Cn1nnc2c(=O)[nH]c(C3CCN(C(=O)c4ccccc4)CC3)nc21 | 56%

Row | SMILES | survival
21 | COc1cc(-c2nc3cc(Cl)ccc3o2)cc(OC)c1OC | 87%
22 | COc1cc2c(=O)c(S(=O)(=O)c3ccc(F)cc3)cn(Cc3ccccc3C)c2cc1OC | 55%
23 | N#C/C(=C\c1ccc(-c2ccc(C(=O)O)cc2)o1)C(=O)Nc1ccccc1C(=O)O | 60%
24 | COc1ccc(N2CCN(C(=O)CN3C(=O)COc4ccc(S(=O)(=O)N5CCC(C)CC5)cc43)CC2)cc1 | 81%
25 | Cc1ccc2oc(C(=O)Nc3c(C(=O)c4ccc(C)c(F)c4)oc4ccccc34)cc(=O)c2c1 | 58%
26 | COc1ccc(Cl)cc1NC(=O)c1ccc(CN2C(=O)CCn3nc(C)cc32)cc1 | 66%
27 | CCCSc1ncc(Cl)c(C(=O)Nc2c(C(=O)c3ccc(C)cc3)oc3ccccc23)n1 | 56%
28 | O=C(NCCc1cccs1)c1ccc(Cn2c(SCc3ccccc3)nc3cccnc32)cc1 | 99%
29 | O=C(NCCc1ccc(Cl)cc1)c1ccc2c(c1)N(Cc1ccc(F)cc1Cl)C(=O)CS2 | 49%
30 | CN(Cc1ccccc1)C(C(=O)NC1CCCCC1)c1ccc(Cl)cc1 (centres undefined) | 37% (active)
31 | COc1ccc(NC(=O)Cn2c(=O)c3cccn3c3ccccc32)cc1Cl | 42% (active)
32 | COc1cccc(CNc2ncnc3onc(C)c23)c1 | 125%
33 | COc1ccc(S(=O)(=O)NCCS(=O)(=O)N2CCN(c3ccccc3)CC2)cc1C | 102%
34 | CC(Oc1ccccc1F)C(=O)N1CCC(c2nc3ccccc3o2)CC1 (centres undefined) | -1% (active)
35 | CCOc1cc(C(=O)Nc2ccc3oc(-c4ccc(CC)cc4)nc3c2)cc(OCC)c1OCC | 41% (active)
36 | COc1ccccc1Cn1c(CNS(=O)(=O)c2ccc3c(c2)CCCC3)nc2cccnc21 | 96%
37 | Clc1cccc(N2CCN(c3ncnc4c3nc3n4CCCC3)CC2)c1 | 114%
38 | Cc1ccc2[nH]cc(C(c3ccccc3)c3ccc(Cl)s3)c2c1 (centres undefined) | 10% (active)
39 | O=C(NCCCc1ccccc1)c1nn(-c2ccccc2)nc1CO | 77%
40 | O=C(NCCc1ccc(Cl)cc1)c1nnc(Cc2ccc(Cl)cc2Cl)o1 | 96%

Row | SMILES | survival
41 | O=c1c2cc3c(cc2n(Cc2cccc(Cl)c2)c(=O)n1Cc1nc(-c2ccccc2)no1)OCO3 | 61%
42 | CCSc1nc(-c2ccccc2F)nc2c1Cc1c(CO)cnc(C)c1O2 | 52% (active)
43 | CCCCN1CC(c2nc3ccccc3n2CCCCOc2cc(C)cc(C)c2)CC1=O (centres undefined) | 33% (active)
44 | CC1=C(C(=O)NCc2ccccc2C)C2(CCCCCC2)OC1=O | 78%
45 | COc1cc(Cl)c(C)cc1NC(=O)Cn1ncc2c3ccccc3n(Cc3ccccc3)c2c1=O | 83%
46 | CCOc1ccccc1N1CC(c2nc3ccccc3n2CCCOc2ccc(OC)cc2)CC1=O (centres undefined) | 78%
47 | Cc1c(NS(=O)(=O)c2cccc(C(=O)O)c2)c(=O)n(-c2ccccc2)n1C | 67%
48 | CCOc1ccc(CNC(=O)c2cc3c(=O)n(Cc4cccs4)ccc3nc2C)cc1 | 112%
49 | CCc1ccc(NC(=O)CSc2nc3ncccc3[nH]2)cc1 | 86%
50 | Cc1ccc(C)c(N2CCN(S(=O)(=O)c3ccc(F)c(C(=O)Nc4ccc(Cl)cc4Cl)c3)CC2)c1 | 96%
51 | Cc1ccc(-n2ncc(C(=O)NCCN3CCN(C)CC3)c2C2CCN(C(=O)OC(C)(C)C)CC2)c(C)c1 | 92%
52 | Cc1ccc(C(c2sc3nc(-c4ccco4)nn3c2O)N2CCC3(CC2)OCCO3)cc1 (centres undefined) | 78%
53 | CCC(=O)N(Cc1nc2ccccc2c(=O)[nH]1)Cc1ccccc1OC | 90%
54 | O=C(Nc1ccccc1-c1ccccc1)NC1CCN(CC(=O)N2CCOCC2)CC1 | 73%
55 | Cc1nn(C(=O)c2ccc(Br)cc2)c(C)c1S(=O)(=O)N1CCOCC1 | 79%
56 | COc1ccc(CCNC(=O)C2CCCN(S(=O)(=O)c3ccc4c(c3)oc(=O)n4C)C2)cc1OC (centres undefined) | 72%
57 | CCOc1ccc(CNC(=O)CSc2nnc(C)c3c(C)n(-c4ccc(Cl)cc4)nc23)cc1 | 91%
58 | CNC(=O)C1CCC(Cn2c(=O)c3sccc3n(Cc3ccc(F)cc3)c2=O)CC1 (centres undefined) | 79%
59 | O=C(CSc1ccc(-c2ccccn2)nn1)Nc1ccc(F)cc1F | 38%

From PubChem BioAssay AID463173 (ICCB-Longwood Screening Facility, Harvard Medical School, 2010)
